According to PubChem BioAssay AID1159580 (chemical genetic matrix, 2015):
About 2,000 (36%) of roughly 5,500 compounds were called active. Another 18% or so got no clear call; they are omitted. This is one part of the list. A number with no mark means an inactive call. Rule as the data show it: active = normalized growth mostly below about 0.91 (no sharp cut-off); inconclusive = no clear call, values can overlap the other calls; inactive = mostly above about 0.92.

Assay: chemical genetic growth profiling, strain panel (AID 1159580);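 also: tested at 20 µM; growth read once vehicle control cultures reached saturation at 30 °C; 1 = growth at the plate median or of vehicle wells; lower values mean less growth of the strain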
Conditions: growth OD
[1] = S. cerevisiae deletion strains, locus YAL013W, strain DEP1, hits give low values
[2] = S. cerevisiae deletion strains, locus YDR150W, strain NUM1, hits give low values
[3] = S. cerevisiae deletion strains, locus YGR078C, strain PAC10, hits give low values
[4] = S. cerevisiae deletion strains, locus YJR075W, strain HOC1, hits give low values
[5] = S. cerevisiae deletion strains, locus YMR307W, strain GAS1, hits give low values
[6] = S. cerevisiae deletion strains, locus YNL322C, strain KRE1, hits give low values
[7] = S. cerevisiae deletion strains, locus YBR229C, strain ROT2, hits give low values
[8] = S. cerevisiae deletion strains, locus YDL101C, strain DUN1, hits give low values
[9] = S. cerevisiae deletion strains, locus YEL061C, strain CIN8, hits give low values
[10] = S. cerevisiae deletion strains, locus YHR030C, strain SLT2, hits give low values
[11] = S. cerevisiae deletion strains, locus YJR043C, strain POL32, hits give low values
[12] = S. cerevisiae deletion strains, locus YLR039C, strain RIC1, hits give low values
[13] = S. cerevisiae deletion strains, locus YLR262C, strain YPT6, hits give low values
[14] = S. cerevisiae deletion strains, locus YNL153C, strain GIM3, hits give low values
[15] = S. cerevisiae deletion strains, locus YPL241C, strain CIN2, hits give low values

SMILES: COc1cc(CNC(=O)CCCCCCC(C)C)ccc1O
- normalized growth [1]: 0.944
- normalized growth (S. cerevisiae deletion strains, locus YAL040C, strain CLN3, hits give low values): 0.986
- normalized growth (S. cerevisiae deletion strains, locus YCL061C, strain MRC1 (second series), hits give low values): 0.993
- normalized growth [2]: 1
- normalized growth (S. cerevisiae deletion strains, locus YDR363W, strain ESC2, hits give low values): 0.974
- normalized growth (S. cerevisiae deletion strains, locus YER002W, strain NOP16, hits give low values): 1
- normalized growth [3]: 0.999
- normalized growth [4]: 0.988
- normalized growth [5]: 0.973
- normalized growth (S. cerevisiae deletion strains, locus YNL175C, strain NOP13, hits give low values): 1.01
- normalized growth (S. cerevisiae deletion strains, locus YNL197C, strain WHI3, hits give low values): 0.981
- normalized growth (S. cerevisiae deletion strains, locus YNL224C, strain SQS1, hits give low values): 0.981
- normalized growth [6]: 0.983
- normalized growth (S. cerevisiae deletion strains, locus YOR083W, strain WHI5 (second series), hits give low values): 0.981

SMILES: CCC[C@H]1CC2=C(C[C@@H](CC)CC3=C1C(=O)OC3=O)C(=O)OC2=O
- normalized growth (S. cerevisiae deletion strains, locus YBR021W, strain FUR4, hits give low values): 1
- normalized growth [7]: 1.01
- normalized growth (S. cerevisiae deletion strains, locus YCL029C, strain bik1, hits give low values): 1.02
- normalized growth (S. cerevisiae deletion strains, locus YDL035C, strain GPR1, hits give low values): 1.03
- normalized growth (S. cerevisiae deletion strains, locus YDL074C, strain BRE1, hits give low values): 1.02
- normalized growth [8]: 1.02
- normalized growth (S. cerevisiae deletion strains, locus YDL134C, strain PPH21, hits give low values): 1.01
- normalized growth (S. cerevisiae deletion strains, locus YDL185W, strain tfp1, hits give low values): 1.01
- normalized growth (S. cerevisiae deletion strains, locus YDL192W, strain arf1, hits give low values): 1.02
- normalized growth (S. cerevisiae deletion strains, locus YDR101C, strain arx1, hits give low values): 1.03
- normalized growth [2]: 1.01
- normalized growth (S. cerevisiae deletion strains, locus YDR162C, strain NBP2, hits give low values): 1.01
- normalized growth (S. cerevisiae deletion strains, locus YDR318W, strain mcm21, hits give low values): 0.998
- normalized growth (S. cerevisiae deletion strains, locus YDR388W, hits give low values): 1.02
- normalized growth (S. cerevisiae deletion strains, locus YDR502C, strain sam2, hits give low values): 1.01
- normalized growth [9]: 1.01
- normalized growth (S. cerevisiae deletion strains, locus YER110C, hits give low values): 1.02
- normalized growth (S. cerevisiae deletion strains, locus YER155C, strain BEM2, hits give low values): 1.01
- normalized growth (S. cerevisiae deletion strains, locus YER167W, strain BCK2, hits give low values): 1.01
- normalized growth (S. cerevisiae deletion strains, locus YGL078C, strain dbp3, hits give low values): 0.65 (active)
- normalized growth (S. cerevisiae deletion strains, locus YGL086W, strain mad1, hits give low values): 1.05
- normalized growth (S. cerevisiae deletion strains, locus YGL248W, strain PDE1, hits give low values): 1
- normalized growth [3]: 1.01
- normalized growth (S. cerevisiae deletion strains, locus YGR135W, strain pre9, hits give low values): 1
- normalized growth (S. cerevisiae deletion strains, locus YGR252W, strain gcn5, hits give low values): 0.969
- normalized growth [10]: 1.01
- normalized growth (S. cerevisiae deletion strains, locus YHR079C, strain IRE1 (second series), hits give low values): 1.02
- normalized growth (S. cerevisiae deletion strains, locus YHR094C, strain hxt1, hits give low values): 1.01
- normalized growth (S. cerevisiae deletion strains, locus YHR129C, strain ARP1, hits give low values): 1.02
- normalized growth (S. cerevisiae deletion strains, locus YHR200W, strain rpn10, hits give low values): 1
- normalized growth (S. cerevisiae deletion strains, locus YIL066C, strain RNR3, hits give low values): 1.02
- normalized growth (S. cerevisiae deletion strains, locus YIL073C, strain SPO22, hits give low values): 1.07
- normalized growth (S. cerevisiae deletion strains, locus YIL125W, strain kgd1, hits give low values): 0.875 (active)
- normalized growth (S. cerevisiae deletion strains, locus YIR030C, strain dcg1, hits give low values): 1.01
- normalized growth (S. cerevisiae deletion strains, locus YJL095W, strain BCK1, hits give low values): 1.01
- normalized growth (S. cerevisiae deletion strains, locus YJL134W, strain LCB3, hits give low values): 1.01
- normalized growth (S. cerevisiae deletion strains, locus YJL168C, strain set2, hits give low values): 1.01
- normalized growth (S. cerevisiae deletion strains, locus YJL187C, strain SWE1 (second series), hits give low values): 1.02
- normalized growth [11]: 1.01
- normalized growth [4]: 1.01
- normalized growth (S. cerevisiae deletion strains, locus YKL009W, strain mrt4, hits give low values): 0.663 (active)
- normalized growth (S. cerevisiae deletion strains, locus YKL068W, hits give low values): 0.979
- normalized growth (S. cerevisiae deletion strains, locus YKL085W, strain MDH1 (second series), hits give low values): 0.932
- normalized growth (S. cerevisiae deletion strains, locus YKL085W, strain MDH1, hits give low values): 0.932
- normalized growth (S. cerevisiae deletion strains, locus YKL190W, strain CNB1, hits give low values): 1.01
- normalized growth (S. cerevisiae deletion strains, locus YKR001C, strain vps1, hits give low values): 1.02
- normalized growth [12]: 1.04
- normalized growth (S. cerevisiae deletion strains, locus YLR058C, strain SHM2, hits give low values): 1.01
- normalized growth (S. cerevisiae deletion strains, locus YLR102C, strain apc9, hits give low values): 1.02
- normalized growth [13]: 1.02
- normalized growth (S. cerevisiae deletion strains, locus YLR268W, strain sec22, hits give low values): 1.04
- normalized growth (S. cerevisiae deletion strains, locus YLR330W, strain CHS5, hits give low values): 1.01
- normalized growth (S. cerevisiae deletion strains, locus YLR342W, strain FKS1 (second series), hits give low values): 1.03
- normalized growth (S. cerevisiae deletion strains, locus YLR371W, strain rom2, hits give low values): 1.03
- normalized growth (S. cerevisiae deletion strains, locus YLR418C, strain cdc73, hits give low values): 0.991
- normalized growth (S. cerevisiae deletion strains, locus YML016C, strain PPZ1, hits give low values): 1
- normalized growth (S. cerevisiae deletion strains, locus YML032C, strain rad52, hits give low values): 0.999
- normalized growth (S. cerevisiae deletion strains, locus YML124C, strain tub3, hits give low values): 1.01
- normalized growth (S. cerevisiae deletion strains, locus YMR078C, strain ctf18, hits give low values): 1.01
- normalized growth (S. cerevisiae deletion strains, locus YMR223W, strain ubp8, hits give low values): 0.987
- normalized growth [5]: 0.947
- normalized growth (S. cerevisiae deletion strains, locus YNL067W, strain RPL9B, hits give low values): 1.01
- normalized growth [14]: 1.02
- normalized growth (S. cerevisiae deletion strains, locus YNL233W, strain BNI4, hits give low values): 0.999
- normalized growth (S. cerevisiae deletion strains, locus YNL250W, strain rad50, hits give low values): 0.814 (active)
- normalized growth (S. cerevisiae deletion strains, locus YNL271C, strain bni1, hits give low values): 0.845 (active)
- normalized growth (S. cerevisiae deletion strains, locus YNL298W, strain CLA4, hits give low values): 0.818 (active)
- normalized growth (S. cerevisiae deletion strains, locus YNL307C, strain MCK1, hits give low values): 1.02
- normalized growth [6]: 1.01
- normalized growth (S. cerevisiae deletion strains, locus YNR052C, strain pop2, hits give low values): 0.998
- normalized growth (S. cerevisiae deletion strains, locus YOL006C, strain TOP1, hits give low values): 1.08
- normalized growth (S. cerevisiae deletion strains, locus YOL012C, strain htz1): 0.773
- normalized growth (S. cerevisiae deletion strains, locus YOL147C, strain pex11, hits give low values): 1.01
- normalized growth (S. cerevisiae deletion strains, locus YOR061W, strain CKA2, hits give low values): 1.01
- normalized growth (S. cerevisiae deletion strains, locus YOR069W, strain VPS5, hits give low values): 1.02
- normalized growth (S. cerevisiae deletion strains, locus YOR136W, strain idh2, hits give low values): 1.04
- normalized growth (S. cerevisiae deletion strains, locus YOR144C, strain elg1, hits give low values): 1.01
- normalized growth (S. cerevisiae deletion strains, locus YOR184W, strain ser1, hits give low values): 1.02
- normalized growth (S. cerevisiae deletion strains, locus YOR316C, strain cot1, hits give low values): 1.02
- normalized growth [15]: 1.01
- normalized growth (S. cerevisiae deletion strains, locus YPR119W, strain clb2, hits give low values): 1.02
- normalized growth (S. cerevisiae deletion strains, locus YPR141C, strain kar3, hits give low values): 0.896 (active)
- normalized growth (S. cerevisiae deletion strains, locus YPR163C, strain tif3, hits give low values): 1.01
- normalized growth (S. cerevisiae deletion strains, locus YPR167C, strain met16, hits give low values): 0.998
- normalized growth (S. cerevisiae deletion strains, strain wtn01, hits give low values): 1.06

SMILES: CSC1=NCN(Cc2ccccc2)CN1
- normalized growth [1]: 0.991
- normalized growth [7]: 0.996
- normalized growth [8]: 1
- normalized growth [2]: 1.01
- normalized growth [9]: 0.981
- normalized growth [3]: 1
- normalized growth [10]: 1.02
- normalized growth (S. cerevisiae deletion strains, locus YHR087W, strain rtc3, hits give low values): 1
- normalized growth [11]: 1
- normalized growth [4]: 0.99
- normalized growth [12]: 0.969
- normalized growth (S. cerevisiae deletion strains, locus YLR058C, strain SHM2 (second series), hits give low values): 1.01
- normalized growth (S. cerevisiae deletion strains, locus YLR085C, strain ARP6, hits give low values): 0.954
- normalized growth [13]: 0.972
- normalized growth (S. cerevisiae deletion strains, locus YML094W, strain GIM5, hits give low values): 0.981
- normalized growth (S. cerevisiae deletion strains, locus YMR219W, strain ESC1, hits give low values): 0.986
- normalized growth (S. cerevisiae deletion strains, locus YMR263W, strain SAP30, hits give low values): 1
- normalized growth [14]: 1.02
- normalized growth (S. cerevisiae deletion strains, locus YNL298W, strain CLA4 (second series), hits give low values): 1
- normalized growth [6]: 0.972
- normalized growth (S. cerevisiae deletion strains, locus YNR030W, strain Alg12, hits give low values): 0.977
- normalized growth (S. cerevisiae deletion strains, locus YPL055C, strain LGE1, hits give low values): 1.06
- normalized growth [15]: 0.987
- normalized growth (S. cerevisiae deletion strains, locus YPR135W, strain CTF4, hits give low values): 1.1
- normalized growth (S. cerevisiae strains, strain wild type, hits give low values): 0.98
